target: APOBEC3G R313E/R320D (Homo sapiens, UniProt Q9HC16 Q9HC16:1-384, R313E,R320D); assay: FP; 5 mM MgCl2, 37 C; conditions: tags: Sf9, pAcG2T; label: internal fluorescein-dT; ssDNA; [15 (fluorescein-dT)]
Description: Apo3G-DNA binding were monitored by changes in steady state fluorescence depolarization (rotational anisotropy). Reaction mixtures (70 μl), containing an F-labeled DNA ([…]) in buffer (50 mM HEPES, pH 7.3, 1 mM DTT and 5 mM MgCl₂) and varying concentration of 0 to 500 nM Apo3G, were incubated at 37° C. The sequence of the ssDNA is: tta gat gag tgt aa(FdT) gtg ata tat gtg tat. Rotational anisotropy was measured as described previously (Chelico et al., 2006). The fraction of DNA bound to protein was determined as described previously (Bertram et al., 2004).

Sequence of APOBEC3G R313E/R320D (Q9HC16 whole entry R313E/R320D, one chain of several): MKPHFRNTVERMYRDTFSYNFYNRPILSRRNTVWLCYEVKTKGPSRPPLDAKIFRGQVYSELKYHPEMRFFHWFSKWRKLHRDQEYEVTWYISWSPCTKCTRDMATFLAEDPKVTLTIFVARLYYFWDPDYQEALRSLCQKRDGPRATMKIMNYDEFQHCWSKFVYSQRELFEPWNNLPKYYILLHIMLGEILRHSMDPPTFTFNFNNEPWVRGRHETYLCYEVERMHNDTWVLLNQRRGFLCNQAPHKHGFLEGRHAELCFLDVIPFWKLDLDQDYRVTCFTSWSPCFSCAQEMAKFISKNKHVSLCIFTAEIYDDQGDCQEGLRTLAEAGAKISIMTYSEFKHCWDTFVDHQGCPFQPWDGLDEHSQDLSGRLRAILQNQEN

Sequence | binding signal
TTAGATGAGTGTAATGTGATATATGTGTAT | 77 % of wt
